Test system: LXRa homodimer (NR concentration 270 nM)
Assay: PBM binding z-score (relative to random genomic background probes); higher = stronger binding; sequences stand for … in GC…GCGATTGACAGCGTAGAATGAAGG
Method in brief: (§1)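 For binding z-scores, the reference was random background probes on custom Agilent 4×180K protein-binding microarrays. These arrays were incubated 1 h with ligand-free nuclear receptor dimers in PBS pH 7.4, 2% milk, 0.02% Triton X-100, 1 mM DTT, 0.2 mg/mL BSA and 0.4 mg/ml salmon testes DNA. Fluorescence was scanned after antibody detection of each partner (one per run) and regression-normalized.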

Q: TGTCAAAGTTCAAAGGTAAGGTAAGTATCCACAC was tested. Which PBM binding z-score did it give?
A: 4.78

Q: TCAGATAGGTAAATGCTAGGTGAAAGTCCGATCT was tested. Which PBM binding z-score did it give?
A: -0.0618

Q: Which PBM binding z-score does the source give for CCTACTGGGCCAAAGGTCATTGAGTCCAATGCTC here?
A: 3.87

Q: How did the PBM binding z-score turn out when GGAACGTGGGCATTCGAGTTGATAGCATGGCGAT was run?
A: -0.683

Q: Which PBM binding z-score does the source give for TCTGCCAGGTCAGTTGGTCAGCTAACGAGCTGCC here?
A: -0.414

Q: How did the PBM binding z-score turn out when ATCTCTAGGTAAAAGTTCCGTGAATCCCGAGGAT was run?
A: -0.0221

Q: For TTTAGCAGGCCAGAGGGTCACTCAAGAGGTACGG, which PBM binding z-score is on record?
A: -0.56

Q: With CGAACTAGGTCATCCAGGAAAGTGAATACATTGA as the sequence, how does the PBM binding z-score read?
A: 0.469

Q: GATACAGGGTAAAGGCCAGAGTACGCGTATTGAT was tested. Which PBM binding z-score did it give?
A: -0.132

Q: TCTGCTAGGTCAACGATGTTCAGCTAATCTGCTA was tested. Which PBM binding z-score did it give?
A: -0.237

Q: TCGTGTAGGTTAGTCGGGGCATTCAGCCAACATA was tested. Which PBM binding z-score did it give?
A: 0.294

Q: With CCGACTGGGGCATAAGGTTGCCATAAGCCAGCCC as the sequence, how does the PBM binding z-score read?
A: -0.75

Q: GATGCTAGGTCAGGTTGGTCAGCTAACGGGTACG was tested. Which PBM binding z-score did it give?
A: -0.12

Q: How did the PBM binding z-score turn out when GCTACTGGGGCATCAGCAGGTTACCATAACTTAA was run?
A: -0.19

Q: Which PBM binding z-score does the source give for GCTCAGAGGACAAGGTCAGAGCTTTGTCCGTAGA here?
A: -0.421

Q: With CCAGACAGGTGTGAAGGTAACTCAGCCTCGATTA as the sequence, how does the PBM binding z-score read?
A: 0.0718

Q: How did the PBM binding z-score turn out when GCAGACAGGTGAAACGCAGGTAACTCAGGGTGGC was run?
A: -0.515

Q: TCATATAGGTAATACACGTGAAAGTCGGCATCTA was tested. Which PBM binding z-score did it give?
A: 0.413

Test system: LXRb:RXRa (NR concentration 270 nM, RXRa partner concentration 90 nM)
Assay: as above
Method in brief: as §1

Q: CGTCCAAGGCCAAGGTCAGTGAAAGAGACTCGAA was tested. Which PBM binding z-score did it give?
A: 1.21

Q: For CCGACTGGGCCAAGGTTACCATAACGCACAGCCA, which PBM binding z-score is on record?
A: 0.279

Q: How did the PBM binding z-score turn out when AGTCATAGTTCAGGACGAGGTAACGTAAAGCACG was run?
A: 0.662

Q: Which PBM binding z-score does the source give for CGAACTAGGTCAAGGACAGTTAATCTCCGCACGC here?
A: 1.58

Q: ATCTCTAGGTAAAAGCTCAGTGAATCCCGAGGAT was tested. Which PBM binding z-score did it give?
A: -0.514

Q: For CGTCCAAGGTCGATGCTAGGTCAGTGAAAGCATT, which PBM binding z-score is on record?
A: 1.33

Q: With CGTCCAAGGTCAATGCTAGGTCAGTCAAAGCATT as the sequence, how does the PBM binding z-score read?
A: 4.39

Q: TCTTGTAGATCATTAGAGGTTAAGAAAGTGCGCT was tested. Which PBM binding z-score did it give?
A: 2.27

Q: CGAACGAGGGCATGATTTGATAGCAAATGCCGAT was tested. Which PBM binding z-score did it give?
A: -0.0288

Q: With CGGCCTAGGTCAGGGCCAGTATAGGAGGAACGTT as the sequence, how does the PBM binding z-score read?
A: 0.402

Q: With CAAACTAGGTCACAGAGGTCATAGTCCGTGCGTA as the sequence, how does the PBM binding z-score read?
A: 5.6

Q: For GCTAGCAGGCCATTTGGGTCATTCAATGACGGGC, which PBM binding z-score is on record?
A: 0.324

Q: CCTAATGGGCCAAGGTCATTGATCAGTCAAAGCA was tested. Which PBM binding z-score did it give?
A: 2.93

Q: With GCGACTGGGGCATCAGCAGATTACCATAACTTAA as the sequence, how does the PBM binding z-score read?
A: 0.0496

Q: Which PBM binding z-score does the source give for TCTCGGAGGACACGAAGGTCCGAGCTTTCCAGAG here?
A: -0.734

Q: Which PBM binding z-score does the source give for ACAGACAGATGAGTGAAGGTAACTCAGCTGGACG here?
A: -0.328

Q: Which PBM binding z-score does the source give for CCTTACGGGTCACTCCAGGTAATAGCATCGGAGT here?
A: 3.31

Q: CCTACTGGCCCAAAAAGGTCATTGATGCCGATAA was tested. Which PBM binding z-score did it give?
A: 4.4

Q: Which PBM binding z-score does the source give for CGAACTAGGTCAGAAGAGGACAGTGAAGGATGAT here?
A: 0.331

Q: ATACCAAGGTGATCGTGAGGTCGTGGATACTAAC was tested. Which PBM binding z-score did it give?
A: 1.39

Q: With TGTCACAGTTCAAAGGTAACGTAAGTATCCACAC as the sequence, how does the PBM binding z-score read?
A: 2.87

Q: Which PBM binding z-score does the source give for ATCTCTAGGTAAAGATAATTCAGTGAATGCAAAT here?
A: 0.485

Q: For TGTCAAAGTTCAAAGGTAAGGTAAGTATCCACAC, which PBM binding z-score is on record?
A: 4.45

Q: With TCAGATAGGTAAATGCTAGGTGAAAGTCCGATCT as the sequence, how does the PBM binding z-score read?
A: 0.329

Q: CCTACTGGGCCAAAGGTCATTGAGTCCAATGCTC was tested. Which PBM binding z-score did it give?
A: 4.99

Q: How did the PBM binding z-score turn out when GGAACGTGGGCATTCGAGTTGATAGCATGGCGAT was run?
A: -1.02

Q: Which PBM binding z-score does the source give for TCTGCCAGGTCAGTTGGTCAGCTAACGAGCTGCC here?
A: 0.653

Q: With ATCTCTAGGTAAAAGTTCCGTGAATCCCGAGGAT as the sequence, how does the PBM binding z-score read?
A: -0.0121

Q: With TTTAGCAGGCCAGAGGGTCACTCAAGAGGTACGG as the sequence, how does the PBM binding z-score read?
A: 1.09

Q: With CGAACTAGGTCATCCAGGAAAGTGAATACATTGA as the sequence, how does the PBM binding z-score read?
A: 2.15

Q: How did the PBM binding z-score turn out when GATACAGGGTAAAGGCCAGAGTACGCGTATTGAT was run?
A: 0.0218

Q: How did the PBM binding z-score turn out when TCTGCTAGGTCAACGATGTTCAGCTAATCTGCTA was run?
A: 1.39

Q: Which PBM binding z-score does the source give for TCGTGTAGGTTAGTCGGGGCATTCAGCCAACATA here?
A: 1.36

Q: Which PBM binding z-score does the source give for CCGACTGGGGCATAAGGTTGCCATAAGCCAGCCC here?
A: -0.498

Q: For GATGCTAGGTCAGGTTGGTCAGCTAACGGGTACG, which PBM binding z-score is on record?
A: 0.742

Q: How did the PBM binding z-score turn out when GCTACTGGGGCATCAGCAGGTTACCATAACTTAA was run?
A: 0.88

Q: For GCTCAGAGGACAAGGTCAGAGCTTTGTCCGTAGA, which PBM binding z-score is on record?
A: 1.27

Q: For CCAGACAGGTGTGAAGGTAACTCAGCCTCGATTA, which PBM binding z-score is on record?
A: -0.315

Q: GCAGACAGGTGAAACGCAGGTAACTCAGGGTGGC was tested. Which PBM binding z-score did it give?
A: -0.48

Q: How did the PBM binding z-score turn out when TCATATAGGTAATACACGTGAAAGTCGGCATCTA was run?
A: 1.06

Test system: LXRb homodimer (NR concentration 270 nM)
Assay: as above
Method in brief: as §1

Q: How did the PBM binding z-score turn out when CGTCCAAGGCCAAGGTCAGTGAAAGAGACTCGAA was run?
A: -0.878

Q: Which PBM binding z-score does the source give for CCGACTGGGCCAAGGTTACCATAACGCACAGCCA here?
A: -1.2

Q: AGTCATAGTTCAGGACGAGGTAACGTAAAGCACG was tested. Which PBM binding z-score did it give?
A: 0.0216

Q: With CGAACTAGGTCAAGGACAGTTAATCTCCGCACGC as the sequence, how does the PBM binding z-score read?
A: -0.0529

Q: How did the PBM binding z-score turn out when ATCTCTAGGTAAAAGCTCAGTGAATCCCGAGGAT was run?
A: 0.446

Q: CGTCCAAGGTCGATGCTAGGTCAGTGAAAGCATT was tested. Which PBM binding z-score did it give?
A: -0.866

Q: With CGTCCAAGGTCAATGCTAGGTCAGTCAAAGCATT as the sequence, how does the PBM binding z-score read?
A: 0.815

Q: How did the PBM binding z-score turn out when TCTTGTAGATCATTAGAGGTTAAGAAAGTGCGCT was run?
A: 0.3

Q: For CGAACGAGGGCATGATTTGATAGCAAATGCCGAT, which PBM binding z-score is on record?
A: -0.66

Q: Which PBM binding z-score does the source give for CGGCCTAGGTCAGGGCCAGTATAGGAGGAACGTT here?
A: -1.29

Q: For CAAACTAGGTCACAGAGGTCATAGTCCGTGCGTA, which PBM binding z-score is on record?
A: 1.6

Q: GCTAGCAGGCCATTTGGGTCATTCAATGACGGGC was tested. Which PBM binding z-score did it give?
A: -1.08

Q: How did the PBM binding z-score turn out when CCTAATGGGCCAAGGTCATTGATCAGTCAAAGCA was run?
A: -0.303

Q: How did the PBM binding z-score turn out when GCGACTGGGGCATCAGCAGATTACCATAACTTAA was run?
A: -0.549

Q: With TCTCGGAGGACACGAAGGTCCGAGCTTTCCAGAG as the sequence, how does the PBM binding z-score read?
A: -1.4

Q: For ACAGACAGATGAGTGAAGGTAACTCAGCTGGACG, which PBM binding z-score is on record?
A: -0.174

Q: How did the PBM binding z-score turn out when CCTTACGGGTCACTCCAGGTAATAGCATCGGAGT was run?
A: 0.11

Q: For CCTACTGGCCCAAAAAGGTCATTGATGCCGATAA, which PBM binding z-score is on record?
A: 1.04

Q: For CGAACTAGGTCAGAAGAGGACAGTGAAGGATGAT, which PBM binding z-score is on record?
A: -0.576

Q: ATACCAAGGTGATCGTGAGGTCGTGGATACTAAC was tested. Which PBM binding z-score did it give?
A: -0.127

Q: Which PBM binding z-score does the source give for TGTCACAGTTCAAAGGTAACGTAAGTATCCACAC here?
A: 0.361

Q: ATCTCTAGGTAAAGATAATTCAGTGAATGCAAAT was tested. Which PBM binding z-score did it give?
A: 0.372

Q: TGTCAAAGTTCAAAGGTAAGGTAAGTATCCACAC was tested. Which PBM binding z-score did it give?
A: 1.75

Q: For TCAGATAGGTAAATGCTAGGTGAAAGTCCGATCT, which PBM binding z-score is on record?
A: -0.66

Q: For CCTACTGGGCCAAAGGTCATTGAGTCCAATGCTC, which PBM binding z-score is on record?
A: 0.584

Q: For GGAACGTGGGCATTCGAGTTGATAGCATGGCGAT, which PBM binding z-score is on record?
A: -1.01

Q: TCTGCCAGGTCAGTTGGTCAGCTAACGAGCTGCC was tested. Which PBM binding z-score did it give?
A: 0.604

Q: With ATCTCTAGGTAAAAGTTCCGTGAATCCCGAGGAT as the sequence, how does the PBM binding z-score read?
A: 0.845

Q: How did the PBM binding z-score turn out when TTTAGCAGGCCAGAGGGTCACTCAAGAGGTACGG was run?
A: -0.78

Q: For CGAACTAGGTCATCCAGGAAAGTGAATACATTGA, which PBM binding z-score is on record?
A: 0.453

Q: With GATACAGGGTAAAGGCCAGAGTACGCGTATTGAT as the sequence, how does the PBM binding z-score read?
A: -0.658

Q: With TCTGCTAGGTCAACGATGTTCAGCTAATCTGCTA as the sequence, how does the PBM binding z-score read?
A: -0.31

Q: How did the PBM binding z-score turn out when TCGTGTAGGTTAGTCGGGGCATTCAGCCAACATA was run?
A: 0.252

Q: How did the PBM binding z-score turn out when CCGACTGGGGCATAAGGTTGCCATAAGCCAGCCC was run?
A: -1.17

Q: For GATGCTAGGTCAGGTTGGTCAGCTAACGGGTACG, which PBM binding z-score is on record?
A: 0.041

Q: For GCTACTGGGGCATCAGCAGGTTACCATAACTTAA, which PBM binding z-score is on record?
A: -0.858

Q: For GCTCAGAGGACAAGGTCAGAGCTTTGTCCGTAGA, which PBM binding z-score is on record?
A: -0.977

Q: For CCAGACAGGTGTGAAGGTAACTCAGCCTCGATTA, which PBM binding z-score is on record?
A: -0.724

Q: For GCAGACAGGTGAAACGCAGGTAACTCAGGGTGGC, which PBM binding z-score is on record?
A: -1

Q: For TCATATAGGTAATACACGTGAAAGTCGGCATCTA, which PBM binding z-score is on record?
A: 0.455

— the supplement of paper PMC6555819
